# From article PMC3218832
# Key:
# Experiment in all cases: protein binding microarray; high values mean tight binding
# Conditions in all cases: dsDNA, one strand shown
# RELARELA (p65 homodimer) = RELARELA (p65 homodimer) (Homo sapiens, UniProt Q04206 1-307)
# p50p50 homodimer = p50p50 homodimer (Homo sapiens, UniProt P19838 7-356)
# p52p52 homodimer = target: T1, p52p52 homodimer (Homo sapiens, UniProt Q00653 4-332)
# T1 sequence: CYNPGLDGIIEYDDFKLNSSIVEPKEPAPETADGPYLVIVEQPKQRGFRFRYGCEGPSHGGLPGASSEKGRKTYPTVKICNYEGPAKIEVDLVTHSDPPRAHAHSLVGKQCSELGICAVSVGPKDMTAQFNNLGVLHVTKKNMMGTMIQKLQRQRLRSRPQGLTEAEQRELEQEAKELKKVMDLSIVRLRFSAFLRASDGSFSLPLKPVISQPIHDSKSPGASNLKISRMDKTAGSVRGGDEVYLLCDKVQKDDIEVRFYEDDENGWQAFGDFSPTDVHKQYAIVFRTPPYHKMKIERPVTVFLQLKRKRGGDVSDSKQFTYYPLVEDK
# [1] = target: RELA (p65) subunit of heterodimer;p50 subunit (Homo sapiens;Homo sapiens, UniProt Q04206;P19838 1-307;7-356)
# [2] = target: RELA (p65) subunit of heterodimer;p52 subunit (Homo sapiens;Homo sapiens, UniProt Q04206;Q00653 1-307;4-332)
# RELB subunit;p50 subunit = RELB subunit;p50 subunit (Homo sapiens;Homo sapiens, UniProt Q01201;P19838 120-401;7-356)
# RELB subunit;p52 subunit = target: T2, RELB subunit;p52 subunit (Homo sapiens;Homo sapiens, UniProt Q01201;Q00653 120-401;4-332)
# T2 sequence 1: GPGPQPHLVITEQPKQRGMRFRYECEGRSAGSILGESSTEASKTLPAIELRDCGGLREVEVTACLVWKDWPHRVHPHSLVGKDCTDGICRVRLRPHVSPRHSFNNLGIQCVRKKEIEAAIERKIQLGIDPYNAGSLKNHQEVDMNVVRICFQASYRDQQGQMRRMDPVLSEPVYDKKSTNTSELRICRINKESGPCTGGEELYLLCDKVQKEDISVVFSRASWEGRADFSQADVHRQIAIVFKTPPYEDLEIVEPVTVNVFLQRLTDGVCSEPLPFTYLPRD
# T2 sequence 2: T1 sequence
# [3] = target: C-Rel subunit;p50 subunit (Homo sapiens;Homo sapiens, UniProt Q04864;P19838 1-285;7-356)
# [4] = target: T3, C-Rel subunit;p52 subunit (Homo sapiens;Homo sapiens, UniProt Q04864;Q00653 1-285;4-332)
# T3 sequence 1: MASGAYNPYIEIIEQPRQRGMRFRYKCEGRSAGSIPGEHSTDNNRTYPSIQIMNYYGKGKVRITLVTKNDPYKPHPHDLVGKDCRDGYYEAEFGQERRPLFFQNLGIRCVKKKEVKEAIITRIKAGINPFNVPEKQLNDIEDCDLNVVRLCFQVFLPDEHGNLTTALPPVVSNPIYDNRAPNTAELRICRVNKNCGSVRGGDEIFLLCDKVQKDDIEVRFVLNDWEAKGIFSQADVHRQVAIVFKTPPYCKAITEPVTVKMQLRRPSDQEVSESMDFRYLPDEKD
# T3 sequence 2: T1 sequence
# Chain of p50p50 homodimer (P19838 7-356): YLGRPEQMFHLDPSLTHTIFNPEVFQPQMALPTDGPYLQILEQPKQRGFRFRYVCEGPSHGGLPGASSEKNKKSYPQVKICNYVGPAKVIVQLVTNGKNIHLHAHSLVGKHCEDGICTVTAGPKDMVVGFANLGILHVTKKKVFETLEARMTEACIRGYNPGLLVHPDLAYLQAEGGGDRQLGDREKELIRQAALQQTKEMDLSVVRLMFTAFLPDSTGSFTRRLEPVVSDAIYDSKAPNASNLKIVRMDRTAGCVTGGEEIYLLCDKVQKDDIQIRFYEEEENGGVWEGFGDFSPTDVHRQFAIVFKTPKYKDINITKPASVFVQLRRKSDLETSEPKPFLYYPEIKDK
# Chain of RELARELA (p65 homodimer) (Q04206 1-307): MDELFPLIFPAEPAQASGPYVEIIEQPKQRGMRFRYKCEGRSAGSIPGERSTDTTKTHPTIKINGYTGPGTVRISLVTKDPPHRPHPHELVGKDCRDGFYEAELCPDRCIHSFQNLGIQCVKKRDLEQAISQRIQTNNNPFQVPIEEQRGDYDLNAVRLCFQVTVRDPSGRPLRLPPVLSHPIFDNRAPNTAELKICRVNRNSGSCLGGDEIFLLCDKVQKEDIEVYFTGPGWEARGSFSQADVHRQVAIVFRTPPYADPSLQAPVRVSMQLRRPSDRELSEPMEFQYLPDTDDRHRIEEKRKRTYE
# Chain of RELA (p65) subunit of heterodimer;p50 subunit (Q04206 1-307, chain 1 of 2): as the sequence (Q04206 1-307) above
# Chain of RELA (p65) subunit of heterodimer;p50 subunit (P19838 7-356, chain 2 of 2): as the sequence (P19838 7-356) above
Sequence,binding signal (RELARELA (p65 homodimer)) [z-score],binding signal (p50p50 homodimer) [z-score],binding signal (p52p52 homodimer) [z-score],binding signal [1] [z-score],binding signal [2] [z-score],binding signal (RELB subunit;p50 subunit) [z-score],binding signal (RELB subunit;p52 subunit) [z-score],binding signal [3] [z-score],binding signal [4] [z-score]
AGATGGTCCCC,-0.243,0.441,0.342,0.0737,0.172,0.435,0.355,0.292,0.217
GAGGGTGTCCC,0.223,0.0932,0.206,0.366,0.191,0.314,0.399,0.469,0.107
AAATGTATCCT,-0.258,-1.3,-0.661,-0.932,-0.782,-0.907,-0.763,-1.32,-0.746
GGAGAAACCCT,0.379,-0.144,0.127,0.478,0.623,-0.35,0.176,0.255,0.637
AGATTCCTCCC,0.213,-0.426,-0.138,-0.135,-0.146,-0.305,-0.191,0.176,-0.118
CGGTTGCTCCT,-0.357,-1.5,-0.686,-0.927,-0.989,-1.09,-0.904,-1.44,-1
CGGTTCATCCT,-0.997,-1.12,-0.513,-0.88,-0.9,-0.96,-0.765,-1.41,-1.01
AAGTTTCCCCT,1.76,1.73,2.41,2.47,2.06,2.72,2.65,2.01,1.96
AGGATTTCCCT,1.99,1.23,2.18,1.44,1.61,1.58,1.91,1.36,1.67
GAGATCCTCCC,-0.414,-0.604,-0.376,-0.425,-0.539,-0.422,-0.686,-0.717,-0.442
AGAGATCCCCC,-0.101,1.31,1.28,2.02,1.56,1.82,1.98,1.37,1.47
AAGAGGCCCCT,-0.777,0.359,-0.0334,-0.301,-0.248,0.196,0.191,-0.344,-0.287
AAATGAGTCCT,-0.142,-1.04,-0.602,-0.991,-0.866,-0.889,-0.596,-1.08,-0.769
CGGTAACTCCC,1.08,0.598,1.03,0.774,0.795,0.459,1.02,0.555,0.833
AGGAGGATCCT,-0.49,-1.69,-0.694,-0.999,-1.04,-0.926,-0.821,-1.4,-0.915
GGAATGCCCCC,2.8,1.02,1.8,2.08,2.18,1.13,1.75,1.61,2.48
GGAAGCCTCCC,-0.446,-1.14,-0.595,-0.524,-0.721,-0.789,-0.717,-0.888,-0.726
GAGAGGACCCC,-0.845,-0.858,-0.455,-0.636,-0.537,-0.461,-0.392,-0.607,-0.571
GGGAACGCCCT,0.932,-0.126,0.394,0.492,0.418,-0.197,0.214,0.154,0.403
CAGTGAACCCC,-0.0364,-0.483,-0.201,-0.227,-0.346,-0.298,-0.205,-0.189,-0.119
CAAAATGCCCT,0.196,-0.106,-0.35,-0.0537,-0.15,-0.464,-0.38,-0.13,-0.0299
AAAAGGTCCCC,0.121,0.934,0.86,0.799,0.753,1.08,0.995,0.454,0.594
AGATTGACCCT,-0.149,-0.594,-0.42,-0.583,-0.704,-0.635,-0.605,-0.895,-0.787
GAAGGCCCCCC,-1.44,0.635,0.244,0.456,0.62,0.366,0.671,0.408,0.0615
AGAGTAGCCCT,-0.721,-1.16,-0.729,-0.963,-0.869,-0.78,-0.814,-1.22,-0.688
GGATAGGTCCC,-0.076,-0.336,0.0228,-0.276,-0.141,-0.137,-0.101,-0.467,-0.334
AAAATGATCCC,-0.603,-0.272,-0.265,-0.543,-0.453,-0.443,-0.704,-0.71,-0.512
CGAAGTGTCCT,-0.41,-1.95,-0.44,-0.957,-0.797,-1.13,-0.796,-1.19,-0.64
GAGATACCCCT,-0.299,0.87,0.576,0.915,1.1,0.817,1.63,0.434,0.859
AAGATGGCCCT,-0.837,-0.78,-0.556,-0.621,-0.715,-0.275,-0.142,-0.828,-0.686
